The whole screen tested about 290,000 compounds, of which about 3,000 (1%) were called active. Rule as the data show it: active = inhibition mostly above about 36% (no sharp cut-off); inactive = mostly below about 34%. This excerpt belongs to a sample that is enriched for actives.
Molecular target: T1, Nucleotide-binding oligomerization domain-containing protein 1, Homo sapiens (UniProt Q9Y239)
T1 sequence (whole entry): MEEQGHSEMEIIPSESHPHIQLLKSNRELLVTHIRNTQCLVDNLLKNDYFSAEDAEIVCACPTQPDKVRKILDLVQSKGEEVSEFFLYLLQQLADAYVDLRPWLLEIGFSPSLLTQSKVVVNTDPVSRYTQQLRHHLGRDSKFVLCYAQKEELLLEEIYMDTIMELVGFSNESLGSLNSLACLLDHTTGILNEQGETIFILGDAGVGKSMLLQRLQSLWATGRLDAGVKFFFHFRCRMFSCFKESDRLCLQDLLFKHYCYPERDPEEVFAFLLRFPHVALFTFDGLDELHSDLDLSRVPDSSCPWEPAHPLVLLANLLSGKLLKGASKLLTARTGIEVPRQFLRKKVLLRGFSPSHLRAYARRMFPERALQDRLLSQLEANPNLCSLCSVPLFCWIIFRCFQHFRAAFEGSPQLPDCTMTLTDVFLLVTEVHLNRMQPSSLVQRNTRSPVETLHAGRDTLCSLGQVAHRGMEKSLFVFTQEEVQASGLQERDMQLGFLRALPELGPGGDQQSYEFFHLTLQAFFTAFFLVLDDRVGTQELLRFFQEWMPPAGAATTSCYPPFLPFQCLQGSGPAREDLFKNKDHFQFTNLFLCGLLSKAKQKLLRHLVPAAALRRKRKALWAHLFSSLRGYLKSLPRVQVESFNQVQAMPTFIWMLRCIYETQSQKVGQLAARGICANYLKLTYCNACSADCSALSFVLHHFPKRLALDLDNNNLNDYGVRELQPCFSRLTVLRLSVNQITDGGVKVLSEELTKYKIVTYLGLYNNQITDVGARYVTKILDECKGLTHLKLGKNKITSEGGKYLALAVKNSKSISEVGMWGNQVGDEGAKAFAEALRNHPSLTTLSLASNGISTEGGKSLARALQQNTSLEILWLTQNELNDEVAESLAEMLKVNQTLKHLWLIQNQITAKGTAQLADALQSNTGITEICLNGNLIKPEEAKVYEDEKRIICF
Assay: NOD1 signaling inhibitors, primary screen, cell-based, luminescence, uHTS (AID 1578)

Compound | outcome
CCN(CC)S(=O)(=O)c1ccc(Oc2ccc(S(=O)(=O)N(CC)CC)cc2)cc1 | active
Cn1c(=O)[nH]c(=O)c2c1nc([N+](=O)[O-])n2Cc1ccccc1 | active
O=C(OCn1ncc(Br)c(Br)c1=O)c1ccc(F)cc1 | active
C=CS(=O)(=O)c1ccc(Oc2ccc(S(=O)(=O)C=C)cc2)cc1 | active
C=CCn1nc([N+](=O)[O-])nc1Sc1cccc2cccnc12 | active
Cl.O=[N+]([O-])c1ccc2ncnc(N3CCN(Cc4ccc5c(c4)OCO5)CC3)c2c1 | active
Nc1cc2ccncc2c2ccccc12 | active
CC1CCc2c(sc(NC(=O)CSc3ncn[nH]3)c2C#N)C1 (centres undefined) | active
CN(Cc1ccccc1)C(=S)NC(=O)c1ccc(-c2ccccc2)cc1 | active
C/C(=N\NC(=O)c1ccc(Cl)c(Cl)c1)c1ccccn1 | active
Cn1nc([N+](=O)[O-])nc1Sc1cccc2cccnc12 | active
COc1ccc2cc(C(N)=O)c(=Nc3ccc(C)cc3)oc2c1 | active
CCOc1ccc(Nc2nc(N)nc(CCl)n2)cc1 | active
COCC1CCCN(C(=O)c2cc(COc3ccc4ncccc4c3)on2)C1 (centres undefined) | active
O=C(/C=C/c1ccco1)Oc1cc(Br)cc(/C=N/NC(=O)c2ccccc2O)c1 | active
COc1ccc(-c2cn[nH]c2-c2ccc(OC)cc2)cc1 | active
O=C(NCc1cccs1)c1nc2c(nnn2Cc2ccccc2Cl)c(=O)[nH]1 | active
COc1cc(F)ccc1CN1CCC(C(=O)Nc2ccc(Oc3ccccc3)nc2)CC1 | active
O=C(NCc1ccco1)c1sc(=S)n2c1[nH]c(=O)c1ccccc12 | active
O=S(=O)(Nc1nc2ccccc2nc1N1CCN(c2ccccc2F)CC1)c1ccc(Cl)cc1 | active
CN(C)S(=O)(=O)c1cccc(NC(=O)CSc2cccc3cccnc23)c1 | active
C/C(=N\NC(=O)c1cc(-c2cccs2)nc2ccccc12)c1ccccn1 | active
Cc1c(C(=O)N2CCN(Cc3ccc4c(c3)OCO4)CC2)sc2ncnc(N3CCN(c4ccccc4)CC3)c12 | active
O=C(NCc1ccco1)c1nc2c(nnn2Cc2ccccc2Cl)c(=O)[nH]1 | active
COc1ccc(OC)c(Nc2nc(N)nc(CCl)n2)c1 | active
Cc1ccc(N(C(=O)CCl)C(C(=O)NC2CCCCC2)c2cccnc2)cc1C (centres undefined) | active
CCOc1ccc(-c2nnc(NC(=O)c3ccc(OCC(C)C)c(OC)c3)o2)cc1 | active

Compound | outcome
O=C(NC(NC(=S)Nc1ccc(Cl)cc1Cl)C(Cl)(Cl)Cl)c1cccc([N+](=O)[O-])c1 (centres undefined) | active
O=C(NCCc1ccccc1)c1ccc2c(c1)OCCCO2 | active
O=C(NC(Nc1nc2ccc([N+](=O)[O-])cc2s1)(C(F)(F)F)C(F)(F)F)c1ccccc1Cl | active
COc1ccc(-n2nc(C#N)c(Cl)cc2=O)cc1 | active
O=C(Oc1c(-c2ccccc2)c(=O)n2c3c(cccc13)CC2)c1ccc(Cl)cc1 | active
Cc1ccc(-c2csc(NC3OC(=O)c4ccccc43)n2)cc1 (centres undefined) | active
CCCc1cc(=O)n2[nH]cc(-c3ccc(Cl)cc3)c2n1 | active
O=c1c(Cl)c(Cl)cnn1Cc1nnc(-c2ccccc2Br)o1 | active
COc1cccc(-c2coc3c(C)c4oc(=O)c(CCC(=O)O)c(C)c4cc23)c1 | active
Cc1[nH]c2ccccc2c1C(=O)CCl | active
CSc1nnc(NC(=O)c2nc(S(=O)(=O)Cc3ccc(C)cc3)ncc2Cl)s1 | active
COc1cccc(CN(C)C(=O)CNC(=O)c2ccc(-c3ccccc3)cc2)c1OC | active
CCOC(=O)/C=C/C(=O)Nc1cccc([N+](=O)[O-])c1 | active
CC(=O)Cn1ncc(Br)c(Br)c1=O | active
COc1ccc(CN(C)Cc2nc(Cc3cccc(F)c3)no2)c2cccnc12 | active
COc1cc(NC(=O)c2ccccc2NS(=O)(=O)c2ccc(Cl)s2)cc(OC)c1 | active
COc1ccccc1C(=O)Nc1nc2ccccc2[nH]1 | active
COc1cccc(C(=O)Oc2c(Br)cc(Br)cc2/C=N/NC(=O)c2cc(C)[nH]n2)c1 | active
COc1ccc(C(=O)N/N=C(\C)c2ccccn2)cc1OC | active
CCN(c1ccccc1)S(=O)(=O)c1ccc(NC(=S)NC(=O)c2cccs2)cc1 | active
CCc1ccc(NC(=O)c2cnc(N3CCN(c4ccccn4)CC3)c3ccccc23)cc1 | active
Cc1ccc(N(Cc2cc(=O)[nH]c3ccccc23)C(=O)CCl)c(C)c1 | active
Cc1ccc(C)c(N2CCN(C(=O)CCS(=O)(=O)c3ccc4c(c3)NC(=O)C(C)S4)CC2)c1 (centres undefined) | active
O=C(NCc1cccnc1)/C(=C\c1ccc(-c2cccc(Cl)c2)o1)S(=O)(=O)c1ccccc1 | active
Cc1cc(NC(=O)c2cccs2)n(-c2nc3ccccc3[nH]2)n1 | active
c1cc(-c2nnc3sc(C4CCCCC4)nn23)ccn1 | active
Cc1onc(-c2c(F)cccc2Cl)c1C(=O)Nc1nnc(C(F)(F)F)s1 | active

Reference: the GenesisPotency data set
